Data: the supplement of paper PMC8540655
Values without a mark were called inactive.

Test system: Aedes aegypti larvae
Test: larval motility relative to same well at 0 h (fraction); higher = more motile (less active compound), active = 0.4 or less
Conditions: 10 µM
In short: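 Each 96-well plate held about 10 Aedes aegypti larvae per well in 100 µL, along with solvent and larvicide control wells. Compounds were present at 10 µM with 1% v/v DMSO, and INVAPP recorded 200-frame movies at 100 ms intervals at 0, 2 and 24 h. Relative motility divides each well's score by its baseline score from the first recording, with the median taken across independent larval batches, of which there were three.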

Row | SMILES | larval motility (2 h) | larval motility (24 h)
1 | CCc1cc(CCCOc2c(C)cc(-c3noc(C(F)(F)F)n3)cc2C)on1 | 0.695 | 0.658
2 | NCC(=O)Nc1ccc(-n2nc(C(F)(F)F)cc2-c2ccc3c(ccc4ccccc43)c2)cc1 | 0.799 | 1.81
3 | Cc1nc2ccc(Oc3ccccc3)cc2c2c1CCN2CCc1ccccc1 | 0.607 | 0.774
4 | O=C(NC(=O)N1CCCc2ccccc21)c1ccc(Cl)cc1Cl | 0.529 | 0.89
5 | O=C(NC1CCCc2c1[nH]c1ccc(Cl)cc21)c1ccccn1 (configuration not stated) | 1.38 | 1.01
6 | O=C(Nc1cccc(C2=NCCN2)c1)c1ccc(-c2ccc(C(=O)Nc3cccc(C4=NCCN4)c3)cc2)cc1 | 0.648 | 0.961
7 | CC(N)C12CC3CC(CC(C3)C1)C2 (configuration not stated) | 1.14 | 0.773
8 | Nc1nc(O)ncc1F | 0.641 | 1.04
9 | Cc1[nH]c2ccccc2c1CC(=O)N[C@@H](Cc1ccccc1)C(=O)N(C)c1ccccc1 | 0.963 | 1.03
10 | O=C(Nc1nnc(-c2ccc(Cl)cc2)o1)c1ccc(F)cc1 | 1.18 | 0.816
11 | CC(C)Oc1ccc(-n2cnc3cc(/C=C\c4ccc(C(C)(C)O)cc4)ccc32)cc1 | 0.656 | 1.03
12 | FC(F)(F)Oc1ccc(Nc2ccc3cccc(Cl)c3n2)cc1 | 0.563 | 0.29 (active)
13 | O=C(O)CSc1cc(NS(=O)(=O)c2cccc3cccnc23)c2ccccc2c1O | 0.969 | 0.675
14 | CCOC(=O)Nc1cc(NC(C)CC(C)CN(CC)CC)c2nc(-c3ccccc3)c(-c3ccccc3)nc2n1 (configuration not stated) | 0.848 | 1.04
15 | COc1cccc(N2CCN(C3=Nc4c(F)cccc4[C@H](CC(=O)O)N3c3cc(C(F)(F)F)ccc3OC)CC2)c1 | 1.02 | 1.01
16 | CCCC(=O)OCCc1ccccc1 | 0.51 | 0.648

Row | SMILES | larval motility (2 h) | larval motility (24 h)
17 | Cc1nc(Nc2ccc(F)cc2)nc(N2CCc3ccccc3C2C)c1C (configuration not stated) | 0.774 | 0.644
18 | COc1cc(Cc2cnc(N)nc2N)cc(OC)c1OC | 0.864 | 0.829
19 | COc1ccc(NC(=O)CC2Sc3ncnn3C2=O)cc1 (configuration not stated) | 0.728 | 0.333 (active)
20 | CC(=N)N1CC[C@H](SC2=C(C(=O)O)N3C(=O)[C@@H]([C@@H](C)O)[C@H]3C2)C1 | 1.05 | 0.809
21 | Nc1cnn(C2OC(CO)C(O)C2O)c(=O)n1 (configuration not stated) | 1.16 | 1.33
22 | CC(C)(C)c1ccc(C(Cn2cccc(C(F)(F)F)c2=O)NC2Cc3ccccc3C2)cc1 (configuration not stated) | 0.686 | 0.846
23 | O=C(Nc1ccccc1C(=O)O)c1cccc(Oc2ccccc2)c1 | 0.522 | 1.44
24 | CCc1cc(O)c(Oc2ccc(C(N)=O)cc2F)cc1F | 0.539 | 0.942
25 | CCC[C@H](NC(=O)[C@@H]1[C@H]2CCC[C@H]2CN1C(=O)[C@@H](NC(=O)[C@@H](NC(=O)c1cnccn1)C1CCCCC1)C(C)(C)C)C(=O)C(=O)NC1CC1 | 0.881 | 0.577
26 | O=C(c1cc(O)nc2ccccc12)N1CCN(c2ccccc2)CC1 | 0.848 | 0.897
27 | N#C/C(=C1/SC[C@H](c2ccc(Cl)cc2Cl)S1)n1ccnc1 | 0.983 | 1
28 | O=C(O)[C@H]1C2CCC(CC2)[C@@H]1Nc1nc(-c2c[nH]c3ncc(F)cc23)ncc1F | 0.877 | 1.17
29 | Cc1ccccc1NC(=O)Nc1cccc([N+](=O)[O-])c1 | 1.19 | 1.34
30 | O=C(O)CCNC(=O)c1ccccc1 | 0.977 | 1.03
31 | CCc1cc(CCC(=O)Nc2ccccc2O)c(=O)[nH]c1C | 0.689 | 0.991
